# Assay results: PubChem BioAssay (EPA / NIEHS)
# The source made the active and inactive calls. How the source made its calls: active means hit-call score of the fitted dose curve at least 0.9, where 1 is the maximum; inactive means score below 0.9.
# Test: Tanguay_ZF_120hpf_ANY: Oregon State University Tanguay Lab 120 Hour Post-fertilization zebrafish Assay for Any Mortality and Malformation (AID 2284404)
# Procedure: Tanguay_ZF_120hpf is a whole embryo, multiplexed endpoint assay using zebrafish larvae exposed for 120 hours post fertilization on a 96-well plate.Tanguay_ZF_120hpf_ANY is one of one assay component(s) measured or calculated from the Tanguay_ZF_120hpf assay. It is designed to make measurements of developmental malformations and mortality as detected with brightfield microscopy and combines scoring from 13 other assay components measuring more specific morphologies.Data from the assay component Tanguay_ZF_120hpf_ANY was analyzed into 1 assay endpoints. This assay endpoint, Tanguay_ZF_120hpf_ANY, was analyzed in the positive analysis fitting direction relative to DMSO as the negative control and baseline of activity. Using a type of morphology reporter, gain-of-signal activity can be used to understand changes in developmentals as they relate to the whole embryo. To generalize the intended target to other relatable targets, this assay endpoint is annotated to the zebrafish development intended target family, where the subfamily is embryonic morphogenesis and mortality.
# Zebrafish husbandry: Tropical 5D wild-type adult zebrafish were housed in at an approximate density of 1000 per 100 gallon tank at the Sinnhuber Aquatic Research Laboratory, Oregon State University, Corvallis, OR. Each tank was kept at standard laboratory conditions of 28C on a 14-h light/10-h dark photoperiod in fish water consisting of reverse osmosis water supplemented with a commercially available salt (Instant Ocean). Spawning funnels were placed into the tanks the night prior, and embryos were collected and staged. To increase bioavailability, the chorion was enzymatically removed using pronase (63.6mg/ml, >/= 3.5U/mg, Sigma-Aldrich: P5147) at 4 hours post fertilization (hpf) using a custom automated dechorionator.Chemical exposures: Six hpf dechorionated embryos were placed 1 embryo per well in a 96-well plate prefilled with 90 ul of EM using automated embryo placement systems (AEPS). Ten microliters of each row of dilution plate 2 was added to 2 exposure plates. The final DMSO concentration used was 0.64% (vol/vol). Thirty-two embryos were also exposed to 5uM trimethyltin chloride (positive control). Plates were sealed to prevent evaporation and foil covered to reduce light exposure and kept in a 28C incubator. Embryos were statically exposed until 120 hpf. At 24 hpf, embryos were assessed for photomotor response using a custom photomotor response analysis tool (PRAT) and for developmental toxicity endpoints (MO24: mortality at 24 hpf, DP: developmental progression, SM: spontaneous movement, and NC: notochord distortion). At 120 hpf, locomotor activity was measured using Viewpoint Zebralab and assessed for 13 endpoints. Zebrafish acquisition and analysis program (ZAAP), a custom program designed to inventory, acquire, and manage zebrafish data, was used to collect developmental endpoints as either present or absent (i.e., binary responses were recorded). If mortality occurred for an embryo (at either 24 or 120 hpf), the non-mortality endpoints were not measured.
SMILES,outcome,AC50
FC(F)(F)C(F)(F)C(F)(F)C(F)(F)C(F)(F)CCI,inactive,
FC(F)(F)C(F)(F)C(F)(F)C(F)(F)CCI,inactive,
O=C(O)C(F)(F)C(F)(F)C(F)(F)C(F)(F)C(F)(F)C(F)(F)C(F)(F)C(F)(F)C(F)(F)C(F)(F)C(F)(F)C(F)(F)C(F)(F)F,inactive,
FC(F)(F)C(F)(F)C(F)(F)C(F)(F)C(F)(F)C(F)(F)CC1CO1 (stereo not given),inactive,
C=C(C)C(=O)OCCC(F)(F)C(F)(F)C(F)(F)C(F)(F)C(F)(C(F)(F)F)C(F)(F)F,inactive,
FC1CC(F)(F)C(F)(F)C1(F)F (stereo not given),inactive,
FC(F)(F)C(F)(F)C(F)(F)C(F)(F)C(F)(F)C(F)(F)C(F)(F)Br,inactive,
O=C(CC(=O)C(F)(F)C(F)(F)F)C(F)(F)F,,0.0499 µM (active)
O=C(O)C(F)(F)C(F)(F)C(F)F,inactive,
O=C(O)C(F)(F)C(F)(F)C(F)(F)F,inactive,
O=C(O)C(F)(F)C(F)(F)C(F)(F)C(F)(F)C(F)(F)C(F)(F)C(F)(F)C(F)(F)Cl,,39.8 µM (active)
O=P(O)(O)OCCC(F)(F)C(F)(F)C(F)(F)C(F)(F)C(F)(F)C(F)(F)F,,39.1 µM (active)
FC(F)(F)C(F)(F)CNCC(F)(F)C(F)(F)F,inactive,
O=C(O)C(F)(F)C(F)(F)OC(F)(F)F,inactive,
O=C(O)C(F)(F)C(F)(F)C(F)(F)C(F)(F)C(F)(F)C(F)(F)C(F)(F)C(F)(F)C(F)(F)C(F)F,,28.8 µM (active)
C=C(C)C(=O)OCC(F)(F)C(F)(F)C(F)(F)C(F)(F)C(F)(F)C(F)(F)C(F)(F)F,inactive,
OCC(F)(F)C(F)(F)C(F)(F)C(F)F,inactive,
O=S(=O)(O)C(F)(F)C(F)(F)C(F)(F)C(F)(F)C(F)(F)C(F)(F)C(F)(F)F,,33 µM (active)
FC(F)(F)C(F)(F)C(F)(F)CI,inactive,
Cc1ccc(S(=O)(=O)OCC(F)(F)C(F)(F)C(F)(F)C(F)(F)C(F)(F)C(F)F)cc1,inactive,

SMILES,outcome,AC50
O=S(=O)(OCCOC(F)(F)F)C(F)(F)F,inactive,
FC(F)(F)C(F)(F)C(F)(F)C(F)(F)C(F)(F)C(F)(F)C(F)(F)C(F)(F)CCS,inactive,
C=CC(=O)OCC(F)(F)C(F)(F)C(F)(F)C(F)(F)COC(=O)C=C,,14.2 µM (active)
O=C(O)C(F)(OC(F)(F)C(F)(OC(F)(F)C(F)(OC(F)(F)C(F)(F)C(F)(F)F)C(F)(F)F)C(F)(F)F)C(F)(F)F (stereo not given),inactive,
N=C(N)C(F)(F)C(F)(F)C(F)(F)C(F)(F)C(F)(F)C(F)(F)C(F)(F)F,inactive,
OCCCC(F)(F)C(F)(F)C(F)(F)F,inactive,
FC(F)(F)C(F)(F)C(F)(F)C(F)(F)C(F)(F)C(F)(F)C(F)(F)I,inactive,
C=CC(F)(F)C(F)(F)C(F)(F)C(F)(F)C(F)(F)C(F)(F)C(F)(F)C(F)(F)F,inactive,
CC(C)(C)C(=O)CC(=O)C(F)(F)C(F)(F)C(F)(F)F,inactive,
C=CC(F)(F)C(F)(F)C(F)(F)C(F)(F)C(F)(F)C(F)(F)C(F)(F)C(F)(F)C=C,,10.3 µM (active)
OCCCC(F)(F)C(F)(F)C(F)(F)C(F)(F)C(F)(F)C(F)(F)C(F)(F)F,inactive,
O=S(=O)(OCC(F)F)C(F)(F)F,inactive,
FC(F)(F)C(F)(F)C(F)(F)N(C(F)(F)C(F)(F)C(F)(F)F)C(F)(F)C(F)(F)C(F)(F)F,inactive,
OCC(F)(F)C(F)(F)C(F)(F)C(F)(F)C(F)(F)C(F)(F)F,,112 µM (active)
O=C(O)C(F)(OC(F)(F)C(F)(OC(F)(F)C(F)(F)C(F)(F)F)C(F)(F)F)C(F)(F)F (stereo not given),inactive,
FC(F)(F)C(F)(F)C(F)(F)C(F)(F)C(F)(F)C(F)(F)C(F)(F)C(F)(F)F,inactive,
O=C(O)C(F)(F)C(F)(F)F,inactive,
C=CC(=O)OCC(F)(F)C(F)(F)C(F)(F)C(F)(F)C(F)(F)C(F)(F)C(F)(F)F,inactive,
O=C(O)C(F)(F)C(F)(F)C(F)(F)C(F)(F)C(F)(F)C(F)(F)C(F)(F)C(F)(F)C(F)(F)C(F)(F)C(F)(F)C(F)(F)F,,26.3 µM (active)
O=C(O)C(F)(F)C(F)(F)C(F)(F)C(F)(F)F,inactive,
